ELG1 DNA repair – blocks ELG1-dependent DNA repair in HEK293T cells; actives 2.3% (n = 330,000); HEK293T ELG1-luciferase reporter, luminescence, 16 h; DNA damage induced by 5-fluorouridine; AID 504467; Potency, µM (series often up to 46.1 µM), for the others: at the top dose activity change, negative = inhibition, usual class: inhibitors; also: potency is read from the fitted curve at half-maximal effect; nearly all actives have a fitted effect of over 55% in size
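Cells (2,000 per well) received 5-fluorouridine plus test compound or DMSO and were incubated 16 hr at 37 °C, 5% CO2. Luciferase activity was read by luminescence 30 min after ONE-Glo addition; signal suppression marked inhibition of damage-induced ELG1 function.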
VP16 counter – Gal4-VP16 reporter inhibition counter-screen. Potency, µM (highest dose often 53.6 µM), without a hit: top-dose activity, negative = inhibition, usual class: inhibitors. actives 3.5% (n = 310,000). Drosophila S2 Gal4-VP16 UAS-luciferase, luminescence, 20 h;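 also: Gal4-VP16 expression switched on by copper sulfate through the metallothionein promoter; potency is read from the fitted curve at half-maximal effect; nearly all actives have a fitted effect of over 50% in size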
IL1B secr inh – blocks inflammasome-driven IL-1 beta release. THP-1 LPS/ATP IL-1B secretion, AlphaLISA, 16 h; hits give low values. activity change, % at 57.5 µM. actives 4.7% (n = 360,000). AID 743279; in the data active = activity change below about -50%; inconclusive = mostly about -30% to -49%
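Secreted IL-1B measured by AlphaLISA bead assay after 16 h compound exposure of THP-1 cells; compounds (final up to 57.5 uM) added 1 h before LPS (250 ng/mL) and ATP (1.25 mM) stimulation; lower signal means less secretion.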
RORgamma inh – blocks mouse ROR gamma transcriptional activity. P51450. Drosophila S2 Gal4-RORgamma UAS-luciferase reporter, 20 h. Potency, µM (top dose mostly 53.6 µM), inactives show at the highest dose activity change, negative = inhibition, most hits filed as inhibitors. actives 5.4% (n = 310,000); also: potency is read from the fitted curve at half-maximal effect; nearly all actives have a fitted effect of over 60% in size
Target sequence (P51450 whole entry, looked up, the tested form may be a part): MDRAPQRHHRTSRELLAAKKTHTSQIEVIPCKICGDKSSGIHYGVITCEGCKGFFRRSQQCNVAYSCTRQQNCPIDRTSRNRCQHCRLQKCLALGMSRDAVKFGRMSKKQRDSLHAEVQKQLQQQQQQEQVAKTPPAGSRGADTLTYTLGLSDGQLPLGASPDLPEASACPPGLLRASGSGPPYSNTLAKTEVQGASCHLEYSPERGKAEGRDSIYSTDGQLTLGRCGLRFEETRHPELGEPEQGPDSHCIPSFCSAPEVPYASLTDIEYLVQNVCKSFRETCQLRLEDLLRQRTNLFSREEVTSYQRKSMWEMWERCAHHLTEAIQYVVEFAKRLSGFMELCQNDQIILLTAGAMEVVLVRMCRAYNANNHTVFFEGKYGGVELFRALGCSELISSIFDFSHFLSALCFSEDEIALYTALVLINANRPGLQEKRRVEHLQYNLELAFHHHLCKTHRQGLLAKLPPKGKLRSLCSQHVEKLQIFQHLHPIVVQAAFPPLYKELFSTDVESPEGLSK
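Read-out: Photinus luciferase luminescence; inhibitors lower reporter signal. Insect Schneider cells with Gal4-ROR gamma fusion under metallothionein promoter, UAS reporter; 700 uM final copper sulfate induction, 20 hr, ambient temperature.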
TDP1 cell noCPT – qHTS for Inhibitors of human tyrosyl-DNA phosphodiesterase 1 (TDP1): qHTS in cells in absence of CPT; AID 686978, 2013; DT40 Tdp1-/- hTDP1 cells, no CPT, ATP luminescence, 48 h; Potency, µM (series often up to 46.2 µM), without a hit: top-dose activity change, negative = growth inhibition, hits mostly inhibitors; actives 15% (n = 420,000); also: potency is read from the fitted curve at half-maximal effect; nearly all actives have a fitted effect of over 55% in size
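A cellular qHTS used chicken DT40 cells lacking endogenous Tdp1 but carrying stably transfected human TDP1. Compounds were applied without camptothecin, and cell growth kinetics were judged by ATP-dependent luminescence after ≥48 hr.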
DT40 TDP1 CPT – growth inhibition of DT40 Tdp1-/-;hTDP1 cells with camptothecin (screen for TDP1 inhibitors) | chicken DT40 Tdp1-/-;hTDP1 cells + 20 nM CPT, ATP luminescence, 48 h | Potency, µM (highest dose often 46.2 µM), without a hit: at the highest dose activity change, negative = growth inhibition, hits mostly inhibitors | actives 12% (n = 420,000) | AID 686979; also: potency is read from the fitted curve at half-maximal effect; nearly all actives have a fitted effect of over 55% in size
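Cell growth measured by CellTiter-Glo luminescence after a minimum 48 h, 37 C compound exposure with 20 nM CPT in Tdp1-knockout DT40 cells stably expressing hTDP1, seeded 400/well; qHTS titration format.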
Active calls of the source: *; ! = a repeat was not active. In the library only some 21% were active in any assay of this set; here they are far more common. Unless noted, calls follow the shape of the dose curve; as a rule, active = well fitted curve in the direction sought with a large enough effect; inconclusive = small, poorly fitted or top-dose-only effect, or another doubt; inactive = no such curve, though single readings can be large; an effect the other way counts as inactive or inconclusive. % is scaled to controls: 0 for no effect and ±100 for the full control effect.

Results for O=C(c1ccccc1)c1ccc(OCC(O)CNCc2cccc(Cl)c2)cc1 (stereo not given) ?
ELG1 DNA repair: 18%; VP16 counter: -9%; IL1B secr inh: -82*; RORgamma inh: -9%; TDP1 cell noCPT: inconclusive; DT40 TDP1 CPT: inconclusive

Results for COc1ccc(N(C(=O)Cn2nnc(-c3ccccc3F)n2)C(C(=O)NCC2CCCO2)c2ccc(Cl)cc2)cc1 (stereo not given) ?
ELG1 DNA repair: inconclusive; VP16 counter: 5%; IL1B secr inh: 13; RORgamma inh: 2%; TDP1 cell noCPT: 9.2µM*; DT40 TDP1 CPT: inconclusive

What do the screens show for `Cc1ccc(NC(=O)CN2C(=O)COc3ccc(S(=O)(=O)NC4CCCC4)cc32)cc1N(C)C`?
TDP1 cell noCPT: inconclusive; DT40 TDP1 CPT: -25%

Results for Cc1ccccc1C(C(=O)NCc1ccccc1)N(Cc1ccco1)C(=O)c1ccccn1 (stereo not given) ?
ELG1 DNA repair: -18%; VP16 counter: 3%; IL1B secr inh: -15; RORgamma inh: 41%; TDP1 cell noCPT: 15µM*; DT40 TDP1 CPT: inconclusive

Results for O=C(Cn1c(=O)c(=O)n(Cc2ccccc2)c2ccc(Cl)cc21)NCC1CCCO1 (stereo not given) ?
ELG1 DNA repair: -1%; VP16 counter: 0%; IL1B secr inh: 13; RORgamma inh: 10%; TDP1 cell noCPT: -11%; DT40 TDP1 CPT: -13%

Results for COc1ccc(NC(=O)CSC2=Nc3ccccc3C3=NC(CC(=O)NCc4ccco4)C(=O)N23)cc1 (stereo not given) ?
TDP1 cell noCPT: -20%; DT40 TDP1 CPT: -28%

Results for CN1/C(=C\C(=O)COC(=O)c2ccc(O)c(O)c2)C(C)(C)c2ccccc21 ?
ELG1 DNA repair: 21µM*; VP16 counter: inconclusive; IL1B secr inh: 5; RORgamma inh: inconclusive; TDP1 cell noCPT: 6.5µM*; DT40 TDP1 CPT: 6.5µM*

Results for O=C(N/N=C/c1ccncc1)c1ccncc1 ?
IL1B secr inh: -14; TDP1 cell noCPT: -12%; DT40 TDP1 CPT: -4%

Results for c1coc(CNc2ncnc3[nH]ncc23)c1 ?
ELG1 DNA repair: inconclusive; VP16 counter: -2%; IL1B secr inh: 15; RORgamma inh: inconclusive; TDP1 cell noCPT: inconclusive; DT40 TDP1 CPT: 11µM*!

How did COc1cc(/C=C2\COC/C(=C\c3cc(OC)c(OC)c(OC)c3)C2=O)cc(OC)c1OC do in these assays?
ELG1 DNA repair: inconclusive; VP16 counter: 5µM*; IL1B secr inh: -99*; RORgamma inh: 3.2µM*; TDP1 cell noCPT: 0.58µM*; DT40 TDP1 CPT: 1.2µM*
